ADAM10 inh: human ADAM10 inhibitors, primary screen, biochemical, QFRET, HTS. Disintegrin and metalloproteinase domain-containing protein 10 (Homo sapiens), O14672. recombinant ADAM10, EDANS/DABCYL FRET peptide cleavage, 3 h. inhibition, % at 7 µM. hit rate 0.62% among 370,000;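 active = inhibition above a per-campaign cutoff equal to the mean of compounds falling between control-based bounds plus 3 SD, cut at about 20% in these data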;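 note: 0% = DMSO wells while the 100% control is not disclosed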
NR3A LBD binder: binders of NR3A ligand-binding domain, primary screen, biophysical, differential scanning fluorimetry, uHTS. NR3A LBD differential scanning fluorimetry, Tm shift; 0% = protein alone, 100% = glycine-bound protein. Tm shift relative to glycine control, % at 25 µM. hit rate 2.5% among 340,000;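 active = melting temperature shift of at least 10% of the positive control shift, at one fixed dose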
KLK7 zymogen act: proKLK7 zymogen activators, primary screen, biochemical, fluorescence intensity | Kallikrein-7 (Homo sapiens), P49862 | purified proKLK7, EDANS-DABCYL substrate fluorescence; 100% is mature enzyme control, 0% vehicle | activation, % at 7 µM | hit rate 0.9% among 370,000 | AID 652039, 2013;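 active = activation above the mean of all tested compounds plus 3 SD, computed per campaign excluding outliers beyond control limits, cut at about 13% in these data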
ADAM17 inh: ADAM17 inhibitors, primary screen, biochemical, QFRET; hit rate 0.83% among 370,000; Disintegrin and metalloproteinase domain-containing protein 17 (Homo sapiens), P78536; AID 720648, 2013; recombinant ADAM17, EDANS/DABCYL FRET peptide cleavage; inhibition, % at 6.95 µM;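 active = inhibition above the mean of compounds lying between control limits plus 3 SD, set per campaign, cut at about 8.5% in these data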;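 note: 0% = DMSO-only wells as the low control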
AHR activator: AHR activators, primary screen, cell-based, luminescence, luciferase reporter, human | Aryl hydrocarbon receptor (Homo sapiens), P35869 | AHR-responsive luciferase reporter cells | activation, % at 5 µM | hit rate 2.5% among 320,000 | AID 2796, 2010; in the data active = activation above about 47%;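 note: 0% = vehicle wells and 100% = reference agonist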
rCAG binder: binders of r(CAG) RNA repeats, primary screen, biochemical, fluorescence; inhibition, % at 3 µM; r(CAG) RNA repeat, TO-PRO-1 dye displacement fluorescence; hit rate 1.3% among 370,000;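 active = inhibition above the plate cutoff, the mean of all test compounds on that plate plus 3 SD, cut at about 35% in these data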;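 note: 0% = DMSO alone and 100% = 100 µM mitoxantrone as full dye displacement; higher means more dye released from RNA so lower well fluorescence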
ADAM10 ctr: ADAM10 inhibitors, counter-screen for ADAM17 exosite inhibitor project, biochemical, FRET, human ADAM10; hit rate 47% among 2,900; recombinant ADAM10, EDANS/DABCYL FRET peptide cleavage, 3 h; shares compounds with ADAM17 inh; inhibition, % at 6.95 µM; AID 743256, 2014;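 active = mean inhibition over the triplicate runs exceeds the activity threshold set in the earlier primary screen, cut at about 20% in these data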;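 note: 0% = DMSO wells and 100% = marimastat wells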
ADAM17 confirm: ADAM17 inhibitors, hit retest, confirmation, biochemical, QFRET peptide cleavage. shares compounds with ADAM17 inh. inhibition, % at 6.95 µM. hit rate 65% among 2,900. recombinant ADAM17, EDANS/DABCYL QFRET peptide cleavage. AID 743257, 2014;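 active = mean inhibition across replicates above the hit cutoff set in the primary screen, cut at about 8.5% in these data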;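 note: 0% = DMSO wells and 100% = marimastat wells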
Starred values were filed as active, the others as inactive. A selection: hits, their analogues and other compounds. The true share with any hit is near 7%.

`CCCCC(CC)COC1(c2ccccc2)OC(=O)c2ccccc21` (centres undefined) gave ADAM10 inh 2.7, NR3A LBD binder -0.5, KLK7 zymogen act 0.5, ADAM17 inh 10.0*, AHR activator -0.4, rCAG binder 2.8, ADAM10 ctr -1.0 and ADAM17 confirm -0.3.
Cc1cccc(C)c1N=Nc1c(C)cc(O)cc1C was read as ADAM10 inh 19.0, NR3A LBD binder 0.7, KLK7 zymogen act 0.3, ADAM17 inh 9.9*, AHR activator 6.5, rCAG binder 5.8, ADAM10 ctr 45.2* and ADAM17 confirm 20.1*.
Screening CCCc1cc(-c2[nH]ncc2-c2ccc3c(c2)OCCCO3)c(O)cc1O returned ADAM10 inh 3.9, NR3A LBD binder 12.0*, KLK7 zymogen act -0.4, ADAM17 inh 10.6*, AHR activator 43.0, rCAG binder 4.7, ADAM10 ctr 27.2* and ADAM17 confirm 14.2*.
Screening Cc1ccc2cc(C#N)c(N3CCCN(S(=O)(=O)c4ccccc4)CC3)nc2c1 returned ADAM10 inh -102.1, NR3A LBD binder -1.0, KLK7 zymogen act -2.0, ADAM17 inh -29.8, AHR activator 22.5 and rCAG binder 5.4.
For C=CCN1[C@@H](CC(C)C)COc2cc(F)ccc2S1(=O)=O the results were ADAM10 inh -1.4, KLK7 zymogen act -0.1, ADAM17 inh -3.6 and rCAG binder 2.1.
COc1cccc(C(O)c2ncc(-c3cccc(C(F)(F)F)c3)[nH]2)c1 (centres undefined) was read as ADAM10 inh -3.4, KLK7 zymogen act 0.6, ADAM17 inh 10.3*, rCAG binder 3.1, ADAM10 ctr 13.6 and ADAM17 confirm 9.8*.
Screening CCO[C@H]1OC(C(=O)NCc2nc3ccccc3[nH]2)=C[C@@H](c2csc3ccccc23)[C@@H]1CCCO returned ADAM10 inh 11.8, NR3A LBD binder -7.1, KLK7 zymogen act 0.4, ADAM17 inh 12.4*, AHR activator 11.9, rCAG binder 1.4, ADAM10 ctr 6.2 and ADAM17 confirm 5.7.
For CCN1C(=O)[C@H]2[C@@H](c3ccc(-c4ccc(Cl)c(Cl)c4)c(OC)c3)N3CCCC[C@@]3(C(=O)OC)[C@H]2C1=O the results were ADAM10 inh -1.7, NR3A LBD binder -10.9, KLK7 zymogen act 0.5, ADAM17 inh 0.4, AHR activator 2.2 and rCAG binder 4.0.
Screening C[C@H](CO)N1C[C@H](C)[C@@H](CN(C)C(=O)Nc2ccc3c(c2)OCO3)OCc2cn(nn2)CCCC1=O returned ADAM10 inh -6.9, KLK7 zymogen act 0.1, ADAM17 inh -2.7 and rCAG binder 1.7.
For CCC(C)N(C(=O)c1oc(=O)c2ccccc2c1-c1ccc(C)cc1)C(C)CC (centres undefined) the results were ADAM10 inh 1.8, KLK7 zymogen act 0.3, ADAM17 inh 4.9 and rCAG binder 2.4.
Cc1ccc(N=C2NC(=O)/C(=C\c3ccsc3)S2)c(C)c1 was read as ADAM10 inh 10.5, NR3A LBD binder -15.7, KLK7 zymogen act 0.5, ADAM17 inh 8.8*, AHR activator 15.0, rCAG binder 17.3, ADAM10 ctr 31.5* and ADAM17 confirm 19.6*.
`CCC[C@H]1[C@@H](OC(=O)NCc2cccc(Cl)c2)CC[C@@]23CCCN2C(=O)CCC[C@@H]13` gave ADAM10 inh 2.7 and ADAM17 inh 0.7.

Source: PubChem BioAssay
